D3 ag – qHTS of D3 Dopamine Receptor Agonist: qHTS; max activation, %; D3R DiscoveRx beta-arrestin cells, luminescence, 90 min; 410,000 compounds, 0.58% hits; in the data active means max activation above about 30%; further: 0% is about no effect
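Cells at 1500/well, incubated overnight, then treated with pinned compounds (dopamine as control) for 90 min at 37 degrees C. DiscoveRx reagent added for 30 - 60 minutes at room temperature; luminescence read.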
CBFb-RUNX1 inh – qHTS Assay for Compounds Blocking the Interaction Between CBF-beta and RUNX1 for the Treatment of Acute Myeloid Leukemia; Potency, µM (top dose mostly 59.8 µM), inactives show at the top dose activity, negative = inhibition, usual class: inhibitors; Runt-related transcription factor 1 (Homo sapiens) + Core-binding factor subunit beta …; 230,000 tested, under 10 active; AlphaScreen CBFb-His/RUNX1-biotin binding, biochemical; further: % of control where 0% means no effect
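CBF-beta (His) and RUNX1 (biotin), 30 nM each; 20 min preassociation; + compound, 15 min; + beads 50 ng each (Ni, streptavidin), 90 min; RT; AlphaScreen read.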
a7 integrin act – qHTS for Activators of Integrin-Mediated Alleviation for Muscular Dystrophy | AID 624291, 2012 | alpha7betagal myoblasts, beta-gal FDG fluorescence, 48 h | Potency, µM (titrated, usually from 38.3 µM), for the others: top-dose activation, actives largely listed as activators | 350,000 compounds, 0.064% hits;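 further: potency means the concentration at half of the fitted maximal effect; 100% = response of the positive control SU9516; nearly all actives have a fitted effect of over 60% in size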
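alpha7betagal+/- myoblasts (passage 13, 250/well) treated 48 h at 37C with compounds at 1:260 dilution of DMSO stock. Lysed, then beta-galactosidase activity read as FDG fluorescence (ex 480/em 540) after 30 min, with pre-read for autofluorescence.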
DRD3 antagonist – qHTS of D3 Dopamine Receptor Antagonist: qHTS; AID 652054, 2013; 360,000 compounds, 2.5% hits; max response, negative = inhibition, %; D3R cells, DiscoveRx beta-arrestin luminescence, antagonist mode; hits give low values; in the data active means max response below about -50%; inconclusive means no clear call, values can overlap the other calls; further: on the % scale 0 is the no-effect control and ±100 the full control effect
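Cells expressing the human receptor were seeded at 1500 cells/well, incubated overnight at 37 degrees C in 5% CO2, then exposed to library compounds with dopamine controls for 90 minutes at 37 degrees C before luminescent detection.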
PTHR1 agonist – qHTS for PTHR1 Agonists: Primary Screen. Parathyroid hormone/parathyroid hormone-related peptide receptor (Homo sapiens), Q03431. HEK293 GP2 PTHR1 cells, GloSensor cAMP luminescence, 1 h. Potency, µM (top dose mostly 115 µM), without a hit: at the top dose activation, most hits filed as activators. 410,000 compounds, 0.075% hits. AID 743266, 2014; further: potency means the concentration at half of the fitted maximal effect; nearly all actives have a fitted effect of over 55% in size
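HEK-293-derived GP2 cells expressing PTHR1 and a GloSensor cAMP reporter, 3,000/well, plated overnight, given luciferin plus IBMX (each 0.5 mM as added) for 1 h at 37 °C, then compound for 1 h at 37 °C. Luminescence was read after 15 min at room temperature.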
MBNL1 CUG block – qHTS Assay for Inhibitors of MBNL1-poly(CUG) RNA binding | Muscleblind-like protein 1 (Homo sapiens), Q9NR56 | TR-FRET MBNL1-His/biotin-(CUG)12 binding, 665/545 ratio | Potency, µM (series often up to 57.5 µM), inactives show top-dose activity change, negative = inhibition, most hits filed as inhibitors | 280,000 compounds, 0.036% hits; active means well fitted inhibition curve with a large enough effect in the signal ratio, with a control signal flat, not every such curve was filed as active; inconclusive means small, poorly fitted or top-dose-only effect, or effect the other way, or a change in a side signal; inactive means no such curve, though single readings can be large or run the other way; the % refers to the signal ratio; further: potency means the concentration at half of the fitted maximal effect; on the % scale 0 is the no-effect control and ±100 the full control effect
Target sequence (Q9NR56 whole entry, looked up): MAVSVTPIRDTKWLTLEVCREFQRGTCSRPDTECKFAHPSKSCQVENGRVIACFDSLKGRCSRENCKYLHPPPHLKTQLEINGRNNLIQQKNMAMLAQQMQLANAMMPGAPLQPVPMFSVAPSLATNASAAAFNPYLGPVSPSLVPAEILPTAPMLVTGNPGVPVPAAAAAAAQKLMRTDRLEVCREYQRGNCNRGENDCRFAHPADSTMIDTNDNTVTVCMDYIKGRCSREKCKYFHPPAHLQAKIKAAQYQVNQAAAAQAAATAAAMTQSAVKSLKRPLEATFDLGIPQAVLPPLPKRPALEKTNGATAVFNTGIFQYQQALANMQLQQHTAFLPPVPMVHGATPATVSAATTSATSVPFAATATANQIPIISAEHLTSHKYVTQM
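TR-FRET readout: Ex 340 nm, 665/545 nm emission ratio, normalized to buffer-only (basal) and MBNL1-(CUG)12 controls. Complex of MBNL1-His with Biotin-(CUG)12, compounds 92 nM–58 uM, incubated 60 min at room temperature.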
An asterisk follows results filed as active; i = inactive; ? = inconclusive; nt = not tested or not shown; ! = a repeat was not active; [ ] = another dose, or the depositor's remark. An excerpt weighted towards active compounds, which were near 2.8% of everything screened. Unless noted, the call rests on the fitted dose curve; in most records, active means well fitted curve in the direction sought with a large enough effect; inconclusive means small, poorly fitted or top-dose-only effect, or another doubt; inactive means no such curve, though single readings can be large; an effect the other way counts as inactive or inconclusive.

SMILES	D3 ag	CBFb-RUNX1 inh	a7 integrin act	DRD3 antagonist	PTHR1 agonist	MBNL1 CUG block
Cc1ccc(NC(=O)c2cccc(C(F)(F)F)c2)cc1NC(=O)c1[nH]cnc1C(N)=O	31*	nt	4%	46	-3%	nt
CCCC[C@]12Cc3cc(OC)c(OC)cc3C(O1)C1=C(O2)C(=O)c2ccccc2C1=O	nt	nt	nt	nt	nt	23%[11.5 µM]
CN1CCN(C(=O)c2ccc(-c3ccc(F)c(F)c3)c3ccoc23)CC1	-11	nt	nt	-59*	0%	nt
O=C(CNCc1ccc(Cl)cc1)Nc1cc(S(=O)(=O)N2CCCC2)ccc1Cl	-7	nt	0%	-30	-55%	nt
CSc1ccc2c(c1)N(CCC1CCCCN1C)c1ccccc1S2 (stereo not drawn)	-82	?	nt	-89*	-1%	-26%
Nc1cccc(NC(=O)c2cccs2)c1	1	0%	1%	18	i	-3%
CCN1CCN(c2ccc(S(=O)(=O)N3CCCC3)cn2)CC1	-8	12%	-25%	?	i	0%
Cc1nn(CCC(=O)NCc2ccc(Cl)cc2)c(=O)c2nn(-c3ccccc3)c(C)c12	57*	nt	nt	nt	-3%	nt
COc1cccc2c1C(=O)c1c(O)c3c(c(O)c1C2=O)C[C@@](O)(C(C)=O)C[C@@H]3O[C@H]1C[C@H](N)[C@H](O)[C@H](C)O1	-59	?	nt	-78*	-14%	?
C=CCc1ccc(OCCCNC2CCCC2)c(OC)c1	-14	nt	-60%	-20	i	nt
O=C(CCn1c(=O)sc2ccccc21)NCc1ccc2c(c1)OCO2	-11	-2%	25%	-18	-3%[57.5 µM]	-2%
COc1ccc(OCc2nnc(SC(C)C(=O)Nc3ccc(N4CCOCC4)cc3)n2C)cc1 (stereo not drawn)	-11	nt	15%	-77*	-7%	nt
CCOC(=O)[C@H](CCc1ccccc1)N[C@@H](C)C(=O)N1CCC[C@@H]1C(=O)O	74*	nt	nt	18	-24%	nt
CCCN1CCC(C(=O)NC(c2ccc(Cl)cc2)c2ccsc2)CC1 (stereo not drawn)	-14	nt	nt	-56*	16%	nt
CC(C)(C)N(Cc1ccccc1)C(=O)COC(=O)CSc1ccc([N+](=O)[O-])cc1	-3	nt	24%	-19	-5%	nt
O=C(Nc1ccc2nc3n(c(=O)c2c1)CCCCC3)c1c(F)ccc([N+](=O)[O-])c1F	-6	nt	-76%	-59*	-19%	?
CN(C)c1ccc2c(=O)cc[nH]c2c1	1	nt	nt	8	-18%	nt
O=C(O)Cn1c(O)c(C=Nc2ccccc2)sc1=S	0	4%	5%	-63*!	-10%[57.5 µM]	?
COc1ccc([C@H]2CC(=O)C=C(c3cccc4c3Oc3ccccc3S4)C2)cc1OC	75*	nt	-40%	145	-5%	nt
C=C(c1ccc2nc(NC(=O)OC)[nH]c2c1)c1cccs1	-12	nt	-19%	-20	-21%	nt
COC(=O)c1cccc(NC(=O)CN2CCc3ccccc3C2)c1	-1	nt	10%	-11	-49%	-2%
CC(=O)c1sc(N/N=C\c2c(O)ccc3ccccc23)nc1C	-10	nt	-2%	-54*	-10%	nt
COC(=O)c1ccc(CN2CCCC(CO)(Cc3ccc(F)cc3F)C2)cc1 (stereo not drawn)	-18	nt	0%	-96*	i	-2%
Cc1ccc(-c2cn3cccnc3n2)cc1NC(=O)Cc1ccccc1	-17	nt	nt	nt	?	nt
O=C(COC(=O)C1CCN(S(=O)(=O)c2cccs2)CC1)NCc1ccc(F)cc1	-8	4%	-12%	-20	-25%	-15%
SMILES	D3 ag	CBFb-RUNX1 inh	a7 integrin act	DRD3 antagonist	PTHR1 agonist	MBNL1 CUG block
C/C(NCCc1ccc(O)cc1)=C1/CCOC1=O	45*	nt	16%	6	i	nt
O=C(CC(=O)c1cccs1)c1ccncc1	-19	nt	12%	?	-7%	nt
COc1ccccc1NC(=O)CCN1CCN(Cc2ccccc2)CC1	-30	4%	4%	-55*	-13%[57.5 µM]	4%
O=C(NCCN1CCCC1)c1ccc(Cl)cc1	-11	0%	-24%	-98*	i	-1%
Cc1cc(C(=O)Cn2ncc(Cl)c(Cl)c2=O)c(C)n1CC(F)(F)F	-9	-9%	-57%	-59*	-41%	?
O=C(NNC(=O)c1sc2cccc(Cl)c2c1Cl)NC1CCCCC1	-18	-9%	-24%	-74*	-12%[57.5 µM]	-17%
CC(C)Cc1nc(S(=O)(=O)c2ccc(Cl)cc2)c(N2CCOCC2)o1	3	4%	28%	-54*	i	-7%
CC(C)(C)c1ccc(C(=O)OCc2c(-c3ccccc3)ncc3ccccc23)cc1	0	nt	-22%	?	-21%	nt
CCCC(=O)NC(c1ccc(Cl)cc1)c1ccc2cccnc2c1O (stereo not drawn)	20	nt	-13%	7	i	21%
COc1ccccc1N(C)S(=O)(=O)c1ccc(C(=O)N(C)Cc2cccc(F)c2)cc1	-3	nt	-17%	-22	-5%	nt
Cc1cccc(NC(=O)C(C)Sc2nc3nc(C)cc(C)n3n2)c1 (stereo not drawn)	1	nt	-7%	7	-3%	nt
CCC(C(=O)NCCCN(CC)Cc1ccccc1)n1nc(C)c2sc3ccccc3c2c1=O (stereo not drawn)	-7	nt	-23%	-84*	-7%	2%
COc1ccc(C(=O)N/C(=C\c2ccco2)C(=O)OCc2ccco2)cc1	-1	0%	0%	21	i	14%
COc1ccc(C[C@H]2CN3C(=NC[C@@H]3Cc3ccc(O)cc3)N2C[C@H](C)NC(=O)c2ccc(C)c(Br)c2)cc1	-110	?	-53%	-81*	-93%	-13%
C[N@+]12CCCC[C@@H]1CCC(=C(c1cccs1)c1cccs1)C2	-22	nt	nt	nt	nt	nt
Cc1nc(N)nc(N/N=C/c2c(F)cccc2Cl)n1	-18	nt	8%	-17	i	8%
CCc1ccc(C(c2ccccc2)c2c[nH]c3ccc(C)cc23)s1 (stereo not drawn)	-9	nt	nt	nt	i	nt
CCC(CC)C(=O)Nc1nc2c(s1)CC(C)CC2 (stereo not drawn)	-12	nt	nt	nt	-16%	nt
CCN1CCN(c2nc(-c3ccccc3)c3ccccc3n2)CC1	-24	nt	-60%	-82*	i	28%
CCCCNc1c(-c2cccc(SC3CCCCC3)c2)nc2ccc(Cl)cn12	69*!	nt	-7%	88	-5%	nt
COc1ccc(NC(=O)CN2C(=O)C(c3ccc(C(C)(C)C)cc3)=NC2(C)C)cc1Cl	7	nt	nt	nt	-23%	nt
